Experimental data published in article PMC7862700, “An all-to-all approach to the identification of sequence-specific readers for epigenetic DNA modifications on cytosine”.

Experiments:
Assay in all cases: DAPPL (digital affinity profiling via proximity ligation, sequencing); 10 mM Tris-HCl pH 7.5, 50 mM NaCl, 1 mM DTT, 4% glycerol, room temperature, 30 min; GST-TFs on glutathione beads, 16-mer random dsDNA library, 0.1% formaldehyde crosslink after washing; high values mean tight binding
[1] = target: T1, FEV (Homo sapiens, UniProt Q99581 1-238); details: protein: recombinant; tags: N-terminal GST; dsDNA, one strand shown
T1 sequence: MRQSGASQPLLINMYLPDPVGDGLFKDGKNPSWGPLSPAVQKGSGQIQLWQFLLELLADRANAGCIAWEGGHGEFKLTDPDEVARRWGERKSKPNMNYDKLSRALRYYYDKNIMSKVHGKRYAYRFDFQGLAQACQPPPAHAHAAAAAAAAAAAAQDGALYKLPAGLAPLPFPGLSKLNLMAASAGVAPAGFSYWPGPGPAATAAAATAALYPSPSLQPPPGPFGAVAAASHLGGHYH
Method in brief: (§1)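 Human transcription factors were made in yeast as GST fusions, captured on glutathione beads and barcoded with DNA. With a tag-only sample included, the pool was incubated with 200 nmole of a random double-stranded 16-mer DNA library in Tris/NaCl/DTT/glycerol buffer at room temperature for 30 min, then crosslinked with 0.1% formaldehyde after washing, ligated by proximity, amplified and sequenced. For binding signal, each hexamer's read frequency for a factor is divided by its frequency for the tag-only sample.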

[2] = target: ETV5 (Homo sapiens, UniProt P41161 1-510); details: protein: recombinant; tags: N-terminal GST; dsDNA, one strand shown
Sequence of ETV5 (P41161 whole entry): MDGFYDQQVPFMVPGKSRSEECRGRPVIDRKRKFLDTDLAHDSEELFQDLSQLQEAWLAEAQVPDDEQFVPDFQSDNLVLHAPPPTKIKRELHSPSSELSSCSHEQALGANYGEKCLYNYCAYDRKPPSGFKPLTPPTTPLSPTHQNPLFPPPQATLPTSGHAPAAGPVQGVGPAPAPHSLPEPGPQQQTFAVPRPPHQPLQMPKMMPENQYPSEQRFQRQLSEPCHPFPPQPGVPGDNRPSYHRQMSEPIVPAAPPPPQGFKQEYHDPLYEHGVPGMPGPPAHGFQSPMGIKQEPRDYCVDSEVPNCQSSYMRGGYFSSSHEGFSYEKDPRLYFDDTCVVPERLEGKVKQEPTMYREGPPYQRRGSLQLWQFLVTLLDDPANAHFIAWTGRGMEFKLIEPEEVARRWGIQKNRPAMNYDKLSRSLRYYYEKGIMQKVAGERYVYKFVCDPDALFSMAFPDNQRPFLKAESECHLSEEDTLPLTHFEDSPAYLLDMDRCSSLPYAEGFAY
Method in brief: as §1

[3] = target: HSF1 (Homo sapiens, UniProt Q00613 1-529); details: protein: recombinant; tags: N-terminal GST; chain copies: 3; dsDNA, one strand shown
Sequence of HSF1 (Q00613 whole entry): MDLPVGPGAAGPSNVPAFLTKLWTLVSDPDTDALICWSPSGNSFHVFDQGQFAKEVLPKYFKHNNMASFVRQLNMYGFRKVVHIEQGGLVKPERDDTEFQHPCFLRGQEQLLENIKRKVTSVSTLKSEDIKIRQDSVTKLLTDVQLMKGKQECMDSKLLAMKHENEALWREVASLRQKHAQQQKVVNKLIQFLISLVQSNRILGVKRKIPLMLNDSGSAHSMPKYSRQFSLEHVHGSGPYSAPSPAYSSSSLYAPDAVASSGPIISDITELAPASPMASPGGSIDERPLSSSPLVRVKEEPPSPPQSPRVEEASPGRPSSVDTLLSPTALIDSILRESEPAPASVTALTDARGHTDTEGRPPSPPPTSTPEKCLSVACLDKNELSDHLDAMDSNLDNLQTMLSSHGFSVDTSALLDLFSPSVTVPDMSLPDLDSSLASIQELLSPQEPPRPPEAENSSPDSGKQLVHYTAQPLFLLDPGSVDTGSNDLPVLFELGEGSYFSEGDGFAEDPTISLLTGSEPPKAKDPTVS
Method in brief: as §1

[4] = target: T2, SPIC (Homo sapiens, UniProt Q8N5J4 1-248); details: protein: recombinant; tags: N-terminal GST; dsDNA, one strand shown
T2 sequence: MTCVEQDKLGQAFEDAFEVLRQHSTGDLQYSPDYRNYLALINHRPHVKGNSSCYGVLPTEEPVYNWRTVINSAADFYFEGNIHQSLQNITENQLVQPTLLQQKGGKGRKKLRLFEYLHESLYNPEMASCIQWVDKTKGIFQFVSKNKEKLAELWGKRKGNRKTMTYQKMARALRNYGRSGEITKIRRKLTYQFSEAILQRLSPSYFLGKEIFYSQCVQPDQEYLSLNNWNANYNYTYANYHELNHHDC
Method in brief: as §1

[5] = target: ELF4 (Homo sapiens, UniProt Q99607 1-663); details: protein: recombinant; tags: N-terminal GST; dsDNA, one strand shown
Sequence of ELF4 (Q99607 whole entry): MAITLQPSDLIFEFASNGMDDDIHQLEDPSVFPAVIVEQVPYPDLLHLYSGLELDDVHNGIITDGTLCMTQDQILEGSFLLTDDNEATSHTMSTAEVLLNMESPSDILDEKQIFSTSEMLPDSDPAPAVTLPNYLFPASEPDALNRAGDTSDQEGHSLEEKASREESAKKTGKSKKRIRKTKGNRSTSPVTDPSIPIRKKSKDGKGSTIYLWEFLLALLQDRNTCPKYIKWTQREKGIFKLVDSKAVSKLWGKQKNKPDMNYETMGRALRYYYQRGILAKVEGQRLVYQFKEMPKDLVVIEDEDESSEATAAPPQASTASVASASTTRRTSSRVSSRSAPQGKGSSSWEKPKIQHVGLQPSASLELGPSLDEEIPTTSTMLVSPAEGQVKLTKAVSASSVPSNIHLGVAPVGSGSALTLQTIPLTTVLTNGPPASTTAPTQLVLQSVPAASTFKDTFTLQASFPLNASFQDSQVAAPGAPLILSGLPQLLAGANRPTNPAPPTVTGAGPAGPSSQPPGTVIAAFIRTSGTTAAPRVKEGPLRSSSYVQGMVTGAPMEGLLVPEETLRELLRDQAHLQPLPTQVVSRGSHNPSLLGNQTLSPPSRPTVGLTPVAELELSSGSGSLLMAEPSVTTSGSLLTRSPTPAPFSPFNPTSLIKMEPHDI
Method in brief: as §1

[6] = target: T3, ELK4 (Homo sapiens, UniProt P28324-2 1-405); details: protein: recombinant; tags: N-terminal GST; dsDNA, one strand shown
T3 sequence: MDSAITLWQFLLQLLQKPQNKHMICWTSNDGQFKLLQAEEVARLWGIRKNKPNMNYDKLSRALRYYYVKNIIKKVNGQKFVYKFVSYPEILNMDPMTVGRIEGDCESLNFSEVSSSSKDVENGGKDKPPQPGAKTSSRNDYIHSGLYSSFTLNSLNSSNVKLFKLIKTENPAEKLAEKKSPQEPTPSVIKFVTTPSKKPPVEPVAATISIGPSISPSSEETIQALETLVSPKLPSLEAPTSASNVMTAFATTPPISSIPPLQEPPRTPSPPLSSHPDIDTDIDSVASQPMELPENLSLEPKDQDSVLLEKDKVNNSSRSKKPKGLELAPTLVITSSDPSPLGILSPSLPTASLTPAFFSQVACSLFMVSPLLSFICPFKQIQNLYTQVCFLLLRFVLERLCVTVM
Method in brief: as §1

[7] = target: T4, ETV2 (Homo sapiens, UniProt O00321 1-342); details: protein: recombinant; tags: N-terminal GST; dsDNA, one strand shown
T4 sequence: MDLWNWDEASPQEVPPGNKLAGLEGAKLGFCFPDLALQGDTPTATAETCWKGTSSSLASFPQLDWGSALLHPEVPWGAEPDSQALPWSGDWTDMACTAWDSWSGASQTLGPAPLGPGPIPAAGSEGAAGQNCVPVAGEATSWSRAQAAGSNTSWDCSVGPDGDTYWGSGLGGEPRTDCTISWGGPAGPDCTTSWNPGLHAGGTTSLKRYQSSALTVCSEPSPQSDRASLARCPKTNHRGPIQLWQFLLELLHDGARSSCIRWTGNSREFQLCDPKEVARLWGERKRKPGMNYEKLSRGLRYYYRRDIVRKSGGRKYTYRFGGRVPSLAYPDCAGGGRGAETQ
Method in brief: as §1

[8] = target: T5, ELF3 (Homo sapiens, UniProt P78545 1-371); details: protein: recombinant; tags: N-terminal GST; dsDNA, one strand shown
T5 sequence: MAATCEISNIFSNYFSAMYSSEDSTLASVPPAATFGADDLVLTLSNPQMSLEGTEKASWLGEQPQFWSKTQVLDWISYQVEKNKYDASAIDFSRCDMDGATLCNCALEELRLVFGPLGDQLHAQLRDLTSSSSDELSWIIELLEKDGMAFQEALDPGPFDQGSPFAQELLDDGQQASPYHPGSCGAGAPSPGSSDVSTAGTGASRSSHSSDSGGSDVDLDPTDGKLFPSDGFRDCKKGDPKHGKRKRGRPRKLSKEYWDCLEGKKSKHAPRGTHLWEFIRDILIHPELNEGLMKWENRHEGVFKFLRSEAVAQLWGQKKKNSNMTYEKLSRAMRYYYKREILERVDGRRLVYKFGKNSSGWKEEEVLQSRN
Method in brief: as §1

[9] = target: CRX (Homo sapiens, UniProt O43186 1-299); details: protein: recombinant; tags: N-terminal GST; dsDNA, one strand shown
Sequence of CRX (O43186 whole entry): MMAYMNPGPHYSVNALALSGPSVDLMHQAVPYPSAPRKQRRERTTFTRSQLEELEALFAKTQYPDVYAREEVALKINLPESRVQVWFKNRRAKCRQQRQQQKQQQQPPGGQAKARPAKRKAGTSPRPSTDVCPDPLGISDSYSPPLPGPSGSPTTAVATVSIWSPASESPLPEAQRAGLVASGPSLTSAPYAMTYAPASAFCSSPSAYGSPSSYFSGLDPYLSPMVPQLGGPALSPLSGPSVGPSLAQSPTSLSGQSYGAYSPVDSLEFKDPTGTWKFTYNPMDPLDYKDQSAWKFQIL
Method in brief: as §1

[10] = target: ETV1 (Homo sapiens, UniProt P50549 1-477); details: protein: recombinant; tags: N-terminal GST; dsDNA, one strand shown
Sequence of ETV1 (P50549 whole entry): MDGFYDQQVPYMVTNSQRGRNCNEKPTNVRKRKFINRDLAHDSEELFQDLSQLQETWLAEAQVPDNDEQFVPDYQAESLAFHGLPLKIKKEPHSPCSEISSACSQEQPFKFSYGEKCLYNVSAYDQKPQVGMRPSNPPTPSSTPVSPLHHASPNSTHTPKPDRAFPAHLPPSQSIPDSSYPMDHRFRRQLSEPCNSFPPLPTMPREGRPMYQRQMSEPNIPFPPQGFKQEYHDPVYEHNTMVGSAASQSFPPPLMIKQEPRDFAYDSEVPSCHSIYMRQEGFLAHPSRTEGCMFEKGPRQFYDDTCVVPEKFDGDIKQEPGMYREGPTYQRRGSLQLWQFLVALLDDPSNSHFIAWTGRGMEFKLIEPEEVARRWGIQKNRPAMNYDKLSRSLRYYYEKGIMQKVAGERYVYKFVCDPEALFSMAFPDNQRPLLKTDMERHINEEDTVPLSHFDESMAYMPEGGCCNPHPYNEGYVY
Method in brief: as §1

[11] = target: T6, ERF (Homo sapiens, UniProt P50548 1-548); details: protein: recombinant; tags: N-terminal GST; dsDNA, one strand shown
T6 sequence: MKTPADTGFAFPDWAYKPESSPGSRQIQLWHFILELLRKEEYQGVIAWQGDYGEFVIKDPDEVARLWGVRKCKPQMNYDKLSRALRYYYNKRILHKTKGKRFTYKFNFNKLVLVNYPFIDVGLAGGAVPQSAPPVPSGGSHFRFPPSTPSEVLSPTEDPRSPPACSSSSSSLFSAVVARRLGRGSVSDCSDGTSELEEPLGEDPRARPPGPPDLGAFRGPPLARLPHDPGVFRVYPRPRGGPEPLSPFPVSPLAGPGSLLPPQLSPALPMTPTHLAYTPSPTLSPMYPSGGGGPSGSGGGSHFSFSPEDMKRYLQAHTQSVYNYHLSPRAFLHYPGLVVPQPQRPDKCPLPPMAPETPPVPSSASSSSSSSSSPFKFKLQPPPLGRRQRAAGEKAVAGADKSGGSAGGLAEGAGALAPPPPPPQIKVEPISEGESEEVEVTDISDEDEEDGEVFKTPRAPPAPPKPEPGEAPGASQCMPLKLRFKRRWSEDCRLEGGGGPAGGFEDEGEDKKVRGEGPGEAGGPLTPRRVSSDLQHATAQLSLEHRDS
Method in brief: as §1

[12] = target: T7, ETV3L (Homo sapiens, UniProt Q6ZN32 1-361); details: protein: recombinant; tags: N-terminal GST; dsDNA, one strand shown
T7 sequence: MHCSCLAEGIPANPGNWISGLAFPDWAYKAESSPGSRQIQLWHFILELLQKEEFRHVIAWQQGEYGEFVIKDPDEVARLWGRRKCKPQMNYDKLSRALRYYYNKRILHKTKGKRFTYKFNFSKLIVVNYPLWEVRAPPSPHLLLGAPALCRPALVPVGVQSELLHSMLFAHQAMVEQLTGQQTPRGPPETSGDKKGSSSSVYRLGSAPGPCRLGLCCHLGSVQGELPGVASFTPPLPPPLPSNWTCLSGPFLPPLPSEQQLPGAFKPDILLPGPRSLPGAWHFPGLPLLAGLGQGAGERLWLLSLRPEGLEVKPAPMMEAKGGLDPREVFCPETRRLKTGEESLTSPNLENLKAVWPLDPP
Method in brief: as §1

[13] = target: T8, ETS2 (Homo sapiens, UniProt P15036 1-469); details: protein: recombinant; tags: N-terminal GST; dsDNA, one strand shown
T8 sequence: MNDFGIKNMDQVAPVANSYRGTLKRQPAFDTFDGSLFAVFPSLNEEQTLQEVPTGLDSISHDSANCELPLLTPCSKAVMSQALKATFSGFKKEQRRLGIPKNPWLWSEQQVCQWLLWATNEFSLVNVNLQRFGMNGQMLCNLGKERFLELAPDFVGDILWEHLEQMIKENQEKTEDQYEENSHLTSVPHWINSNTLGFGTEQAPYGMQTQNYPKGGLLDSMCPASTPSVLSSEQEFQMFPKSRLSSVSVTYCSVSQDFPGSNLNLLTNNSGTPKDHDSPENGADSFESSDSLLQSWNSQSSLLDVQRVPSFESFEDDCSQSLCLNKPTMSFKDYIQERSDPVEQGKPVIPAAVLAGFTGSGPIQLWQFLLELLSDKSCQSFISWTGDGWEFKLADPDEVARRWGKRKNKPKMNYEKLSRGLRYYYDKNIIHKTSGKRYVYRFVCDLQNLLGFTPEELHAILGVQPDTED
Method in brief: as §1

[14] = target: T9, SPDEF (Homo sapiens, UniProt O95238 1-335); details: protein: recombinant; tags: N-terminal GST; dsDNA, one strand shown
T9 sequence: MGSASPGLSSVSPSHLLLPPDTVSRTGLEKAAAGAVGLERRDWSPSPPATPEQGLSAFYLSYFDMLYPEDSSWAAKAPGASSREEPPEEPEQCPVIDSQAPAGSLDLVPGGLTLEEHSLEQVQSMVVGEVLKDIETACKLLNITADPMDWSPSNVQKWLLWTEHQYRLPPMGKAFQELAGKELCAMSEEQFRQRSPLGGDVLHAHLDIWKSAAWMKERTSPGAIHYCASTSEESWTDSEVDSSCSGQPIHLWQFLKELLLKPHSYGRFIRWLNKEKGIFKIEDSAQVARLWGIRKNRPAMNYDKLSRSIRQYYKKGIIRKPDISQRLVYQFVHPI
Method in brief: as §1

[15] = target: T10, ETV7 (Homo sapiens, UniProt Q9Y603 1-341); details: protein: recombinant; tags: N-terminal GST; dsDNA, one strand shown
T10 sequence: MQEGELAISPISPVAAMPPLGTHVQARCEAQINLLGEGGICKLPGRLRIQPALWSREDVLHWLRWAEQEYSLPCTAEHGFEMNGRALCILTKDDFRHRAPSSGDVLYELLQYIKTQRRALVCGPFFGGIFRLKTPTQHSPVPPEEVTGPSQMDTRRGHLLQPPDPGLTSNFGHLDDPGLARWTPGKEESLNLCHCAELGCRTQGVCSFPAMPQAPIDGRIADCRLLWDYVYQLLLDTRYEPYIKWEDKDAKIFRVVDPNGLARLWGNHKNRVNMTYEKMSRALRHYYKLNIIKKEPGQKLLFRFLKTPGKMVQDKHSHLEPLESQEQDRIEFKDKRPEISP
Method in brief: as §1

[16] = target: T11, ELF5 (Homo sapiens, UniProt Q9UKW6-2 1-255); details: protein: recombinant; tags: N-terminal GST; dsDNA, one strand shown
T11 sequence: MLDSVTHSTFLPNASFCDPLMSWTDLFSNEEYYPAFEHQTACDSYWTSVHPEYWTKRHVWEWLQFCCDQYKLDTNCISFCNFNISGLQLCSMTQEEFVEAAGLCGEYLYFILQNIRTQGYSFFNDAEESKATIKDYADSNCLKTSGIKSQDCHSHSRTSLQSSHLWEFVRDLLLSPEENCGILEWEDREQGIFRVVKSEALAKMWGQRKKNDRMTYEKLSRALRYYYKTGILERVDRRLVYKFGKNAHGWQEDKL
Method in brief: as §1

[17] = target: T12, ETV3 (Homo sapiens, UniProt P41162-2 1-143); details: protein: recombinant; tags: N-terminal GST; dsDNA, one strand shown
T12 sequence: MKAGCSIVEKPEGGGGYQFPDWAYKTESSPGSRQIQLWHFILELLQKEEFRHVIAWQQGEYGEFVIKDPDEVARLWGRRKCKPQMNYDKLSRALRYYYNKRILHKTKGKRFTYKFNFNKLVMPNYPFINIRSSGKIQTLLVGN
Method in brief: as §1

[18] = target: ETV6 (Homo sapiens, UniProt P41212 1-452); details: protein: recombinant; tags: N-terminal GST; dsDNA, one strand shown
Sequence of ETV6 (P41212 whole entry): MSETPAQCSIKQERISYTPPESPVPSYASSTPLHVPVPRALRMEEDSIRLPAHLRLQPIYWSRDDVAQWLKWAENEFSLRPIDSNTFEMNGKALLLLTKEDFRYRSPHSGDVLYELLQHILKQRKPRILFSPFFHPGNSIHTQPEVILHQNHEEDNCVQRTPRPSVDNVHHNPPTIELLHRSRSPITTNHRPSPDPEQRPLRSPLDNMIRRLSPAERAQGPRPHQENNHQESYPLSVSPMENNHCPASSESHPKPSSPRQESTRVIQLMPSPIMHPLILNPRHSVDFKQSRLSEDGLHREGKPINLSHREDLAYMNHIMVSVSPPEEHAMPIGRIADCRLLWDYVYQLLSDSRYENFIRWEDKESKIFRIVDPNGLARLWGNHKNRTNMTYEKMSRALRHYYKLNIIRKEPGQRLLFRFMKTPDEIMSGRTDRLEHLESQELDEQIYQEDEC
Method in brief: as §1

TTTCGG was tested, and the binding signal [1] was 1.15 fold enrichment (6-mer frequency, TF over GST control), the binding signal [2] was 1.13 fold enrichment (6-mer frequency, TF over GST control) and the binding signal [3] was 1.39 fold enrichment (6-mer frequency, TF over GST control). For the same sequence, the binding signal [4] was 1.05 fold enrichment (6-mer frequency, TF over GST control), the binding signal [5] was 1.21 fold enrichment (6-mer frequency, TF over GST control) and the binding signal [6] was 1.14 fold enrichment (6-mer frequency, TF over GST control). For the same sequence, the binding signal [7] was 1.16 fold enrichment (6-mer frequency, TF over GST control), the binding signal [8] was 1.22 fold enrichment (6-mer frequency, TF over GST control) and the binding signal [9] was 1.25 fold enrichment (6-mer frequency, TF over GST control). For the same sequence, the binding signal [10] was 1.31 fold enrichment (6-mer frequency, TF over GST control), the binding signal [11] was 1.17 fold enrichment (6-mer frequency, TF over GST control) and the binding signal [12] was 1.22 fold enrichment (6-mer frequency, TF over GST control). The binding signal [13] was 1.24 fold enrichment (6-mer frequency, TF over GST control), the binding signal [14] was 1.21 fold enrichment (6-mer frequency, TF over GST control) and the binding signal [15] was 1.28 fold enrichment (6-mer frequency, TF over GST control). The binding signal [16] was 1.21 fold enrichment (6-mer frequency, TF over GST control), the binding signal [17] was 1.16 fold enrichment (6-mer frequency, TF over GST control) and the binding signal [18] was 1.19 fold enrichment (6-mer frequency, TF over GST control).
